Inconclusive results are not listed. The source made the active and inactive calls. Unless noted, the call rests on the fitted dose curve.
How the values were obtained:
[1] = Inducers of the Endoplasmic Reticulum Stress Response (ERSR) in human glioma: Validation (AID 504836; active means well fitted curve in the direction sought with a large enough effect)
Procedure, shortened: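 ERSR induction read as luciferase luminescence (Bright-Glo, 10 min at room temperature) in stably transfected human U87-MG glioma cells exposed to compounds for 16 h, using GRP78 as sensor.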

[2] = qHTS for Inhibitors of the Functional Ribonucleoprotein Complex (vRNP) of Lassa (LASV) Arenavirus: LASV Primary Screen - GLuc reporter signal (AID 1347082; calls by dose curve; tested in HEK293 reporter line; further: series mostly up to about 57 µM; nearly all actives have a fitted effect of over 60% in size)
[3] = qHTS for Inhibitors of the Functional Ribonucleoprotein Complex (vRNP) of Lassa (LASV) Arenavirus: Viability assay - alamar blue signal for LASV Primary Screen (AID 1347083; calls by dose curve; tested in HEK293 reporter line; further: series mostly up to about 57 µM; nearly all actives have a fitted effect of over 80% in size)
[4] = qHTS for Inhibitors of the Functional Ribonucleoprotein Complex (vRNP) of Lymphocytic Choriomeningitis Arenaviruses (LCMV): Viability assay - alamar blue signal for LCMV Primary Screen (AID 1347085; calls by dose curve; tested in HEK293 reporter line; further: series mostly up to about 57 µM; nearly all actives have a fitted effect of over 80% in size)
[5] = biological target: Nucleoprotein (Lymphocytic choriomeningitis virus (strain Armstrong)) (UniProt P09992); assay: qHTS for Inhibitors of the Functional Ribonucleoprotein Complex (vRNP) of Lymphocytic Choriomeningitis Arenaviruses (LCMV): LCMV Primary Screen - GLuc reporter signal (AID 1347086); further: series mostly up to about 57 µM; nearly all actives have a fitted effect of over 70% in size
Nucleoprotein (Lymphocytic choriomeningitis virus (strain Armstrong)), sequence (P09992 whole entry, looked up): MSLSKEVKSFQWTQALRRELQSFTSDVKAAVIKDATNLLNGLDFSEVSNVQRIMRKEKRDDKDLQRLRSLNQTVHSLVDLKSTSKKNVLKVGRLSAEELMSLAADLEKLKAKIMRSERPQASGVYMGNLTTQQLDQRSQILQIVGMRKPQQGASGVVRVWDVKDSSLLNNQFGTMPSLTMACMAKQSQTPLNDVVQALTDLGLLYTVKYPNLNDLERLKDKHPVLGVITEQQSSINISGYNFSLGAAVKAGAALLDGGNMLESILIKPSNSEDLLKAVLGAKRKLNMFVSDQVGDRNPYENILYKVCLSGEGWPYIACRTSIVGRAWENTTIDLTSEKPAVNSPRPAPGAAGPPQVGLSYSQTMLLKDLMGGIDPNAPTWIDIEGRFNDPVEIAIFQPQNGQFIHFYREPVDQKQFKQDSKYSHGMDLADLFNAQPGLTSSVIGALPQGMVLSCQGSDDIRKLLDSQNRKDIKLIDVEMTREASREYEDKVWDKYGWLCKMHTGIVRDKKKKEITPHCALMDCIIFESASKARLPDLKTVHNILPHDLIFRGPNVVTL

Measured: Potency

CN(CC[C@@H](Oc1ccc(C(F)(F)F)cc1)c1ccccc1)CC(=O)O
inactive: all assays above

CC(C)(C)[C@]1(O)CCN2C[C@H]3c4ccccc4CCc4cccc(c43)[C@@H]2C1
inactive: all assays above

CN1C2CCCC1CC(NC(=O)c1nn(C)c3ccccc13)C2 (stereo not given)
inactive: all assays above

CO/S(=N\S(=O)(=O)c1ccc(Cl)cc1)c1ccc([N+](=O)[O-])cc1 (stereo not given)
inactive: all assays above

NC[C@H]1O[C@@H](n2cnc3c(N)ncnc32)[C@H](O)[C@@H]1O
inactive: all assays above

COc1ccc(CCn2nnnc2C2(c3ccc(C)cc3)CC2)cc1
inactive: all assays above

CCN(CC)CCNC(=O)c1ccc(NS(C)(=O)=O)cc1
inactive: all assays above

Cc1cccc(/C=C/c2ccccc2)n1
inactive: all assays above

O=C1NC(=O)/C(=C/c2ccc3c(c2)OC(F)(F)O3)S1
inactive: all assays above

CC(=O)SC1CC2=CC(=O)CC[C@]2(C)C2CC[C@@]3(C)C(CC[C@@]34CCC(=O)O4)C12 (stereo not given in full)
inactive: all assays above

CC(C)[C@@H]1CC[C@@H](C)C[C@@H]1P(=O)(c1ccccc1)c1ccccc1
inactive: all assays above

CC(O)C(O)[C@H]1CNc2nc(N)[nH]c(=O)c2N1 (stereo not given in full)
inactive: all assays above

Oc1cc2c(c(Cl)c1O)CCNCC2c1ccccc1 (stereo not given)
inactive: all assays above

C[C@H](Cc1ccccc1)Nc1ncnc2c1ncn2[C@@H]1O[C@H](CO)[C@@H](O)[C@H]1O
inactive: all assays above

C[C@H]1O[C@@H](n2cc(F)c(=O)[nH]c2=O)[C@H](O)[C@H]1O
inactive: all assays above

CCCCC#Cc1nc(NC)c2ncn([C@@H]3O[C@H](CO)[C@@H](O)[C@H]3O)c2n1
inactive: all assays above

CCCn1c(=O)c(C)cn2nc(N)nc12
inactive: all assays above

Nc1nc(Cl)nc2c1ncn2[C@@H]1O[C@H](CO)[C@@H](O)[C@H]1O
inactive: all assays above

C[C@H]1CC2C3CCC4=CC(=O)C=C[C@]4(C)[C@@]3(Cl)[C@@H](O)C[C@]2(C)[C@@]1(O)C(=O)CO (stereo not given in full)
inactive: all assays above

CCCCCCCCc1ccc(-c2ccc(C(=O)O)cc2)cc1
inactive: all assays above

C[N+](C)(C)CCOP(=O)(O)OP(=O)([O-])OC[C@H]1O[C@@H](n2ccc(N)nc2=O)[C@H](O)[C@@H]1O
inactive: all assays above

CN(C)c1ccc(/C=C2\C(=O)Nc3ccccc32)cc1
inactive: all assays above

NC[C@@H]1O[C@H](c2ccccc2)Cc2c1ccc(O)c2O
inactive: all assays above

NC(=S)NCCC[C@H](N)C(=O)O
inactive: all assays above

Nc1nc(Nc2ccccc2)nc2c1ncn2[C@@H]1O[C@H](CO)[C@@H](O)[C@H]1O
inactive: all assays above

O=c1ccn([C@@H]2O[C@H](COP(=O)(O)OP(=O)(O)O)[C@@H](O)[C@H]2O)c(=O)[nH]1
inactive: all assays above

CSc1nc(N)c2ncn([C@@H]3O[C@H](COP(=O)(O)OP(=O)(O)O)C(O)[C@H]3O)c2n1 (stereo not given in full)
inactive: all assays above

O=C1/C(=C/c2ccsc2)CC/C1=C\c1cccs1
inactive: all assays above

N[C@@H](Cn1ccc(=O)c(O)c1)C(=O)O
inactive: all assays above

Cc1cc(Cn2cnc3c2C[C@@H](C(=O)O)N(C(=O)C(c2ccccc2)c2ccccc2)C3)ccc1N
inactive: all assays above

C=C1C[C@@]23CC[C@H]4[C@@](C)(CCC[C@@]4(C)C(=O)O)[C@@H]2CC[C@]1(O)C3
inactive: all assays above

C#CC(N)CCC(=O)O (stereo not given)
inactive: all assays above

CCc1c(C(=O)NCCc2ccc(N3CCCCC3)cc2)[nH]c2ccc(Cl)cc12
inactive: all assays above

CN1CC(O)C(O)C(O)C1CO (stereo not given)
inactive: all assays above

O=C(O)CCC/C=C\C[C@@H]1[C@@H](/C=C/[C@H](O)C2Cc3ccccc3C2)[C@@H](F)C[C@@H]1O
inactive: all assays above

Nc1ncnc2c1nc(Sc1ccc(Cl)cc1)n2[C@H]1OC2COP(=O)(O)O[C@@H]2C1O (stereo not given in full)
inactive: all assays above

CCCC1(C)C(C#N)(C#N)C1(C#N)C#N
inactive: all assays above
